Gli-Sufu antag – antagonists of Gli-Sufu signaling; actives 0.74% (n = 340,000); AID 588413; Sufu-KO-LIGHT fibroblasts, Gli luciferase reporter luminescence; inhibition, % at 5 µM;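 active = inhibition above about 55%, limit read from the data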;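 note: 0% = DMSO-treated cells and 100% = wells with medium but no cells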
NCOA1 inh – human NCOA1 inhibition; HEK293 GAL4-SRC1 luciferase reporter, luminescence; inhibition, % at 3.6 µM; actives 0.12% (n = 360,000);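 active = inhibition above the campaign mean plus 3 SD, with each screening campaign given its own cutoff, cut at about 60% in these data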;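 note: 0% = DMSO treated cells and 100% = gossypol at 36 µM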
NCOA3 inh – human NCOA3 inhibition | actives 0.17% (n = 360,000) | Q9Y6Q9 | AID 588352 | HEK293 GAL4-SRC3 luciferase reporter, luminescence | inhibition, % at 3.6 µM;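 active = inhibition above a per-campaign cutoff, the mean of all compounds plus 3 SD, cut at about 60% in these data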;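 note: 0% = DMSO-treated cells and 100% = gossypol-treated cells at 36 µM; higher means less SRC3-driven luciferase light from the GAL4 reporter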
LRH-1 inv ag – NR5A2 inverse agonism in reporter assay; O00482; HEK293T StAR-luciferase reporter, LRH-1 transfected, 24 h; inhibition, % at 3.6 µM; actives 0.13% (n = 360,000); AID 602396;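 active = inhibition above the mean inhibition of all tested compounds plus 3 SD, cut at about 73% in these data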;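 note: 0% = DMSO wells and 100% = reporter-only cells lacking LRH-1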
NR2F2 inh – NR2F2 (human) inhibition, primary screen. HEK293T NGFI-A luciferase reporter, luminescence. inhibition, % at 8.6 µM. P24468. actives 0.7% (n = 370,000);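 active = inhibition above a per-plate cutoff, mean inhibition of test wells between control levels plus 3 SD, cut at about 38% in these data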;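 note: cells cotransfected with COUP-TFII expression vector driving the NGFI-A reporter; 0% = median of COUP-TF2 test wells and 100% = reporter-only cells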
Target sequence (P24468 whole entry, looked up): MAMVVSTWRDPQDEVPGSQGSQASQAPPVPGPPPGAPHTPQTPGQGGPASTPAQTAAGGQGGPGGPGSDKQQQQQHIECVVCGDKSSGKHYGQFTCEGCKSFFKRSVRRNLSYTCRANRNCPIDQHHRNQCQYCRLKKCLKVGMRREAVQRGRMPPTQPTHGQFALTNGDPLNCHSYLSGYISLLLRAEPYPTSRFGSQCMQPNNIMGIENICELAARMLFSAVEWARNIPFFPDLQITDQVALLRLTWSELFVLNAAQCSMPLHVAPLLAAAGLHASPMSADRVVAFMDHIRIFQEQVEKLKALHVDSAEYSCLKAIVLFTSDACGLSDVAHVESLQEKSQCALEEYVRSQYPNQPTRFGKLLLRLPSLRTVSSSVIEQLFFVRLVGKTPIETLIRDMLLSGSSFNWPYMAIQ
NCOA2 inhibitor – human SRC2 (NCOA2) inhibition. Q15596. HEK293 GAL4-SRC2 luciferase reporter, luminescence. inhibition, % at 9 µM. actives 0.17% (n = 370,000). AID 651957;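 active = inhibition above the mean inhibition of all tested compounds plus 3 SD, set per campaign, cut at about 52% in these data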;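 note: 0% = DMSO treated cells and 100% = cells given Gossypol at 36 µM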
Gal4-VP16 ctr – counter-screen for COUP-TFII antagonists: inhibitors of VP16 | inhibition, % at 8.5 µM | shares compounds with NR2F2 inh | HEK293 Gal4-VP16 luciferase reporter, luminescence | AID 687007 | actives 25% (n = 2,500); in the data active = inhibition above about 13%
COUP-TFII conf – COUP-TFII (NR2F2) inhibition, confirmation assay; shares compounds with NR2F2 inh; AID 687008; inhibition, % at 8.5 µM; HEK293 NGFI-A luciferase reporter, luminescence; actives 45% (n = 2,500);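 active = mean inhibition over three repeats above a set limit taken from the earlier primary screen, cut at about 38% in these data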;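 note: 100% = cells given the luciferase reporter alone without the COUP-TF2 vector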
The depositor's hits bear a star. The list is not random: actives were taken first. Their share in the collection is about 1.3%.

CCCn1c(C)cc(C(=O)CN2C(=O)c3ccccc3S2(=O)=O)c1C was read as NCOA1 inh 75*, NCOA3 inh 73*, LRH-1 inv ag 81*, NR2F2 inh 85*, NCOA2 inhibitor 82*, Gal4-VP16 ctr 77* and COUP-TFII conf 91*.
O=C(c1ccc(-c2ccccc2)cc1)c1ccccc1C(=O)N1CCOCC1 was read as Gli-Sufu antag 2, NCOA1 inh -6, NCOA3 inh -5, LRH-1 inv ag -13, NR2F2 inh -13 and NCOA2 inhibitor 15.
COc1ccc(CNC(=O)c2cccc3c(-c4cccc(C(N)=O)c4)coc23)cc1OC was read as NCOA1 inh 56, NCOA3 inh 59, LRH-1 inv ag 51, NR2F2 inh 86*, NCOA2 inhibitor 34, Gal4-VP16 ctr -1 and COUP-TFII conf 73*.
Screening COC(=O)[C@]12C[C@H](CC(=O)N3CCN(C(=O)C4CC4)CC3)C(=O)N(CCc3ccc(OC)c(OC)c3)C1=C[C@H](C(C)(C)C)O[C@@H]2C returned NR2F2 inh 6 and NCOA2 inhibitor 7.
`O=C(O)CC(SCC(=O)Nc1ccc(Cl)c(S(=O)(=O)N2CCOCC2)c1)C(=O)O` (stereo unspecified) gave Gli-Sufu antag -1, NCOA1 inh 0, NCOA3 inh 4, LRH-1 inv ag 3, NR2F2 inh -7 and NCOA2 inhibitor 17.
Screening CC1CCN(C(=O)c2cccc(S(=O)(=O)N3CCN(c4ccccc4)CC3)c2)CC1 returned Gli-Sufu antag -2, NCOA1 inh -5, NCOA3 inh 1, LRH-1 inv ag 13, NR2F2 inh 9 and NCOA2 inhibitor -12.
Screening Cc1cc(C)cc(C(=O)NC(=S)Nc2ccc(-c3cc4ccccc4oc3=O)cc2)c1 returned Gli-Sufu antag 12, NCOA1 inh 14, NCOA3 inh 26, LRH-1 inv ag 10, NR2F2 inh 39*, NCOA2 inhibitor 46, Gal4-VP16 ctr 18* and COUP-TFII conf 24.
For CC1OC2CC(=O)OC2C2=C1C(=O)c1c(O)cccc1C2=O (stereo unspecified) the results were NCOA1 inh 91*, NCOA3 inh 96*, LRH-1 inv ag 104*, NR2F2 inh 107*, NCOA2 inhibitor 95*, Gal4-VP16 ctr 97* and COUP-TFII conf 110*.
`O=C(OC12CCCN(C1)/C(=C/c1cccc(Cl)c1)C2)c1cccc(F)c1` (stereo unspecified) gave NR2F2 inh 0 and NCOA2 inhibitor 2.
For CCOc1ccc(Br)cc1/C(C)=N\NC1=NCCN1 the results were Gli-Sufu antag 5, NCOA1 inh 9, NCOA3 inh 13, LRH-1 inv ag 42, NR2F2 inh 45*, NCOA2 inhibitor 21, Gal4-VP16 ctr 10 and COUP-TFII conf 30.
For Cc1cc2nc(C3CCCN(C(=S)Nc4ccccc4C)C3)[nH]c2cc1C (stereo unspecified) the results were Gli-Sufu antag -2, NCOA1 inh 14, NCOA3 inh 7, LRH-1 inv ag 15, NR2F2 inh 45*, NCOA2 inhibitor 21, Gal4-VP16 ctr -34 and COUP-TFII conf -7.
`O=C(NC1CCCCN(Cc2ccc(Cl)cc2)C1=O)c1ccccn1` (stereo unspecified) gave NR2F2 inh 7 and NCOA2 inhibitor -16.
For N=c1n(Cc2ccc(Cl)cc2)c2ccccc2n1CC(O)COc1ccccc1 (stereo unspecified) the results were Gli-Sufu antag 53, NCOA1 inh -42, NCOA3 inh -7, LRH-1 inv ag 7, NR2F2 inh 5 and NCOA2 inhibitor -6.
Screening COc1ccc(CCNc2ccc(N3C(=O)CC(C)C3=O)cc2[N+](=O)[O-])cc1OC (stereo unspecified) returned Gli-Sufu antag -29, NCOA1 inh 8, NCOA3 inh 21, LRH-1 inv ag 36, NR2F2 inh 55*, NCOA2 inhibitor 29, Gal4-VP16 ctr -5 and COUP-TFII conf 24.

High-throughput results as filed in PubChem BioAssay.
